Most compounds without a hit are left out; they make up all but 3.1% or so of the library.
pPAFAH FP inh: inhibitors of human plasma PAF acetylhydrolase (pPAFAH). Q13093. recombinant pPAFAH, FP-rhodamine probe fluorescence polarization. inhibition, % at 3.39 µM. 1.5% of 330,000 active. AID 463082;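 active = inhibition above the mean inhibition across the screen plus 3 SD, cut at about 25% in these data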;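 also: inhibitors block binding of the rhodamine activity-based probe so polarization drops; 0% = enzyme with DMSO and 100% = wells lacking pPAFAH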
Target sequence (Q13093 whole entry, looked up): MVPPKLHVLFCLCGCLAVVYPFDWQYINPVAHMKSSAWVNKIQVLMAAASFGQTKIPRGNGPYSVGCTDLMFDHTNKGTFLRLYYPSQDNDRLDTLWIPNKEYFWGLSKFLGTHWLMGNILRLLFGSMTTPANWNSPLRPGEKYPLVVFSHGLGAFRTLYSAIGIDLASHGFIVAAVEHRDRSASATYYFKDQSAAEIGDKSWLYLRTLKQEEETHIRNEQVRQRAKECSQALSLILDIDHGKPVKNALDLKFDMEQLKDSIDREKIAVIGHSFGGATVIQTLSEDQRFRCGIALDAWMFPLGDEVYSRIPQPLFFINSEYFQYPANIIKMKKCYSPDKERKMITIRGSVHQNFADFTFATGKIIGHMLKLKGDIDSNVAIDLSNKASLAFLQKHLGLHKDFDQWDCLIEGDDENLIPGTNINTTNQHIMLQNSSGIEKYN
E coli Lon inh: inhibits E. coli Lon protease; P0A9M0; purified E. coli Lon protease, fluorescence polarization; inhibition, % at 7.94 µM; 0.42% of 360,000 active; in the data active = inhibition above about 13%, passing the limit was not always enough;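 also: 0% = enzyme with probe and DMSO and 100% = no enzyme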
PAFAH1B2 FP inh: PAFAH1B2 (human) inhibition; recombinant PAFAH1B2, FP-rhodamine activity probe, fluorescence polarization; 1.2% of 340,000 active; inhibition, % at 3.39 µM;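 active = inhibition above the mean of all tested compounds plus 3 SD, cut at about 24% in these data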;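 also: 0% = enzyme with DMSO and 100% = wells lacking PAFAH1B2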
PAFAH1B3 inh: inhibitors of human PAFAH1B3; Q15102; recombinant PAFAH1B3, FP-rhodamine probe, fluorescence polarization; inhibition, % at 3.39 µM; 0.28% of 340,000 active;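 active = inhibition above the screen-wide average of all tested compounds plus 3 SD, cut at about 25% in these data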;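 also: 0% = enzyme with DMSO only and 100% = wells lacking PAFAH1B3 protein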
Target sequence (Q15102 whole entry, looked up): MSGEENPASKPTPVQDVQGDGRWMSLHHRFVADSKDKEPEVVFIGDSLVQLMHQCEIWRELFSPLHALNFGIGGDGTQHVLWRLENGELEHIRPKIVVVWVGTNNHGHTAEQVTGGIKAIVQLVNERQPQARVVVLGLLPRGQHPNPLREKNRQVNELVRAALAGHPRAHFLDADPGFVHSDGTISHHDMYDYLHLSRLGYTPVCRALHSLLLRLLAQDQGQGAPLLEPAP
Rin1 Abl inh: human Rin1-Abl interaction inhibition; TR-FRET Rin1/Abl binding, biochemical; inhibition, % at 7.35 µM; 0.4% of 360,000 active; AID 588664; in the data active = inhibition above about 5%, passing the limit was not always enough
PAFAH2 inh: PAFAH2 (human) inhibition; recombinant PAFAH2, FP-rhodamine activity probe, fluorescence polarization; AID 492956; 0.99% of 340,000 active; inhibition, % at 3.39 µM; Q99487;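 active = inhibition above the mean over all tested compounds plus 3 SD, cut at about 30% in these data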;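 also: inhibitors block probe labeling of enzyme so polarization drops; 0% = enzyme with DMSO and 100% = wells lacking PAFAH2 protein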
pPAFAH confirm: confirmation of human plasma PAF acetylhydrolase (pPAFAH) inhibitors; shares compounds with pPAFAH FP inh; recombinant pPAFAH, FP-Rh probe fluorescence polarization; inhibition, % at 3.39 µM; 72% of 2,300 active; AID 463230;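 active = mean inhibition of the triplicate above the hit cutoff set for the earlier primary screen, cut at about 25% in these data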;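 also: 0% = enzyme with DMSO and 100% = wells lacking pPAFAH enzyme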
An asterisk follows results filed as active; . = no result shown.

SMILES	pPAFAH FP inh	E coli Lon inh	PAFAH1B2 FP inh	PAFAH1B3 inh	Rin1 Abl inh	PAFAH2 inh	pPAFAH confirm
COCc1cc(C)nc(Oc2ccccc2)c1C#N	1.5	-3.0	4.5	3.8	-0.2	-2.9	.
C/C(=N\NC(=O)c1ccccc1O)C1C(=O)c2ccccc2C1=O	48.8*	15.7	23.0	27.8*	-3.1	30.3*	39.7*
O=[N+]([O-])c1ccc(N=Nc2c(Cl)cc(O)cc2Cl)cc1	46.4*	26.2	15.3	16.4	-2.9	15.0	39.2*
Cc1ccccc1NC(=O)NCCCN1CCCC1	-3.1	0.1	-2.0	2.9	-2.9	-0.7	.
Oc1ccc(-c2csc(Nc3cccc4ccccc34)n2)cc1O	72.4*	-9.4	2.1	7.2	4.5	15.8	66.2*
CCCNC(=O)C1(C)CCCN(C(=O)c2ccc(F)cc2Cl)C1 (configuration not stated)	.	-6.1	.	.	-0.7	.	.
COc1ccc(-c2csc(NC(=O)c3ccccc3NS(=O)(=O)c3ccc(F)c(F)c3)n2)cc1	50.0*	-5.5	12.4	12.5	0.5	19.8	38.9*
Cc1ccc(C(C)C)c(OCc2ccc(C(=O)N/N=C/c3ccc(C(=O)O)cc3)cc2)c1	-11.8	9.7	-17.8	-30.8	-0.2	-50.4	.
C/C(=N/NC(=O)c1cc2ccccc2cc1O)C1C(=O)c2ccccc2C1=O	76.9*	-5.1	73.0*	37.0*	-3.6	73.7*	67.6*
CC(=O)N1CCN(c2ccc(NCc3ccc(-c4cccc(Cl)c4)o3)cc2)CC1	41.5*	-7.1	0.2	8.1	-13.8	6.8	46.1*
COC(=O)[C@H](Cc1ccccc1)NC(=O)NC(C)CCc1ccccc1 (some centres not stated)	1.1	-3.0	9.4	-5.1	-2.7	8.0	.
COc1cccc(C(c2c(C)[nH]n(-c3ccccc3)c2=O)c2c(C)[nH]n(-c3ccccc3)c2=O)c1O	6.9	12.2	9.4	6.3	5.7	13.1	.
O=C(Nc1ccc(Cl)cc1F)c1ccc2c(c1)C(=O)N(Cc1ccncc1)C2=O	-0.1	-6.5	.	.	-0.5	.	.
COC(=O)c1ccc(-n2c(C)cc(/C=N/Nc3nc(C)cc(=O)[nH]3)c2C)cc1	66.5*	3.2	0.8	7.0	-1.4	4.3	89.3*
N/C(=N\OC(=O)C1CCCCC1)c1ccc(Br)cc1	-1.7	2.5	6.0	13.7	2.5	3.4	.
C/C(=N\Nc1ccc(Cl)c(C(=O)O)c1)c1ccc2c(c1)OCO2	1.8	10.9	7.1	2.1	-2.6	6.7	.
O=C1c2ccccc2C(=O)c2cc(S(=O)(=O)Nc3ccccc3)ccc21	36.5*	-4.8	6.0	10.7	-2.8	17.9	34.1*
C/C(CC(=O)N1CCN(C=O)CC1)=N\NC(=O)c1cc2ccccc2cc1O	54.0*	10.6	4.6	13.5	-1.6	7.5	9.2
Cc1cc(S(=O)(=O)N2CCCOC2CNC(=O)C(=O)NCCCN2CCOCC2)ccc1F (configuration not stated)	-1.2	-16.0	1.1	3.4	-0.9	3.8	.
O=C(O)CN1C(=O)/C(=C\c2cc(Br)ccc2OCc2ccc(Cl)cc2Cl)SC1=S	52.2*	12.0	18.4	-1.2	0.8	33.1*	66.9*
COc1ccc(-c2ccc(C(=O)NCC3CCOCC3)c3occc23)c(C)c1	.	-1.6	.	.	-2.3	.	.
CCn1c(SCC(=O)c2ccc(O)c(O)c2)nnc1-c1ccc(C)cc1	43.1*	1.6	3.5	14.5	-3.5	44.6*	71.8*
COc1cccc2nc3cc(C)c(C)cc3nc12	41.8*	1.2	23.1	25.0	-4.8	24.6	12.6
CN(C)c1cccc(C(=O)Nc2cccc(F)c2)c1	2.9	-0.1	5.2	-0.6	-3.1	-1.0	.
Cc1ccc(S(=O)(=O)C2(C(=O)Nc3ccc(Br)cc3)CC2)cc1	19.0	1.9	-0.2	2.0	-0.9	4.7	.
SMILES	pPAFAH FP inh	E coli Lon inh	PAFAH1B2 FP inh	PAFAH1B3 inh	Rin1 Abl inh	PAFAH2 inh	pPAFAH confirm
Cn1ccc2cc(NC(=O)Nc3cccnc3)ccc21	36.6*	-2.9	5.5	19.8	-1.0	-16.3	7.3
COc1ccc2ccccc2c1/C=N/N1C(=O)CSC1=S	16.6	-26.3	2.6	-0.5	0.9	9.7	.
CC(=O)c1ccc(N2CCN(C(=O)c3ccc(Cn4c(=S)[nH]c5ccc(N6CCOCC6)cc5c4=O)cc3)CC2)cc1	49.2*	-5.7	4.9	12.4	-6.0	13.3	22.9
CC(=O)N1CCN(c2ccc(Nc3nc(C)nc4c3oc3ccccc34)cc2)CC1	39.6*	-0.5	5.8	2.1	-0.8	2.3	34.2*
CC(=O)Nc1ccc(C(=O)OCc2ccc(F)cc2)cc1	-0.8	-3.0	9.9	-2.2	-0.5	22.2	.
Cc1cccc(Nc2nc(-c3ccc(O)c(O)c3)cs2)n1	50.8*	-1.3	2.3	21.3	1.6	7.4	28.2*
COc1ccc(-c2csc(NS(=O)(=O)c3ccc([N+](=O)[O-])cc3)n2)cc1	38.2*	-5.3	2.0	5.1	1.3	11.3	44.7*
CC(NC(=O)c1ccccc1)C(=O)N/N=C/c1cccc([N+](=O)[O-])c1 (configuration not stated)	1.2	2.2	0.1	3.7	4.3	8.3	.
Nc1cc2nc3ccccc3oc-2cc1=O	36.0*	-6.5	4.0	9.5	-1.9	4.2	7.9
O=[N+]([O-])c1cccnc1-n1cnc2ccccc21	-3.4	-11.6	1.9	10.3	0.2	-6.0	.
Cc1ccc(N2C(=O)c3ccccc3C2C(=O)c2ccc(O)cc2O)cc1 (configuration not stated)	47.2*	2.9	0.2	9.5	4.7	8.5	5.1
OCC[C@@H]1C[C@H](O)[C@@H](O)[C@]2(OCc3cc(C(F)(F)F)ccc32)O1	.	1.8	.	.	5.4	.	.
O=S(=O)(c1ccsc1)N1CC=C(c2ccccc2)CC1	1.4	-6.8	4.5	10.1	1.1	10.6	.
COc1ccc(OC)c(CN2CCCC(C(=O)c3ccccc3SC)C2)c1 (configuration not stated)	57.7*	6.3	0.9	3.5	-1.0	0.6	5.2
CC1CC1C(=O)OCC(=O)Nc1ccc(N=Nc2ccccc2)cc1 (configuration not stated)	69.2*	8.6	2.8	4.5	2.2	84.5*	64.6*
COc1ccc(C(=O)Nc2ccccc2C(=O)O)cc1Cl	-2.3	-0.2	-5.0	11.2	0.8	6.3	.

Screening results from PubChem BioAssay.
